Laboratory results: article PMC6451091, “NextPBM: a platform to study cell-specific transcription factor binding and cooperativity”
Over roughly 3,700 sequences, “z-score” has its median near 4; the highest 2% begin near 8.4. Shown is part of a subset that was picked to be rich in the highest values.

Assays:
PU.1 (IVT) [1] = molecular target: PU.1 (IVT) (UniProt P17947 1-270); test: protein-binding microarray (PBM); 20 mM HEPES pH 7.9, 100 mM NaCl, 1 mM DTT, 0.2 mg/mL BSA, 0.02% Triton X-100, 2% milk, 0.4 mg/mL salmon testes DNA; 1 h; temperature not stated; high values mean tight binding; conditions: dsDNA, one strand shown
How it was run: (§1)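 Binding is given as a z-score derived from scanned fluorescence that was normalised by linear regression. To obtain it, full-length untagged PU.1 from coupled human in vitro transcription/translation was applied for 1 h to custom double-stranded DNA microarrays of 20-bp genomic sites and single-nucleotide variants, using 10 probes per site with 5 in each orientation. The binding buffer was HEPES pH 7.9 with 100 mM NaCl, 2% milk and salmon testes DNA, and detection used anti-PU.1 and then a fluorescent secondary antibody.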

PU.1 (IVT) [2] = molecular target: PU.1 (IVT) (UniProt P17947 1-270); test: as above; conditions: dsDNA, one strand shown; remark: listed apart in the source
How it was run: as §1

Sequence	binding signal (PU.1 (IVT) [1]) [z-score]	binding signal (PU.1 (IVT) [2]) [z-score]
GCCTAGCACGCTTTAGGGAACTACTGTGGGTGCTAGGTCTTGATTCGCTTGACGCTGCTG	3.58	
GCCTAGCACCCTAAAGGGAAGTGTAAATAGTGCTAGGTCTTGATTCGCTTGACGCTGCTG	3.27	
GCCTAGCACCAAATCAGGAACTGATGCGGGTGCTAGGTCTTGATTCGCTTGACGCTGCTG	3.39	
GCCTAGCACTTTTATCAGGAAATGACTGGGTGCTAGGTCTTGATTCGCTTGACGCTGCTG	0.896	
GCCTAGCACTCAGGAGGGAAGTGAAGAAAGTGCTAGGTCTTGATTCGCTTGACGCTGCTG		2.65
GCCTAGCACAGATTGTGGAAGTACTGTGAGTGCTAGGTCTTGATTCGCTTGACGCTGCTG		2.73
GCCTAGCACAGAATAGGGAAGTGAGAAATGTGCTAGGTCTTGATTCGCTTGACGCTGCTG		6.39
GCCTAGCACCAGAAAAGGAAGTGGGGGTGGTGCTAGGTCTTGATTCGCTTGACGCTGCTG	3.51	
GCCTAGCACCTGGGAGGGAACTGAAACTCGTGCTAGGTCTTGATTCGCTTGACGCTGCTG	0.859	
GCCTAGCACTGGAAGAGGAAGTGGCACTGGTGCTAGGTCTTGATTCGCTTGACGCTGCTG	5.78	
GCCTAGCACCTTTTAAGGAAGTGCTCACTGTGCTAGGTCTTGATTCGCTTGACGCTGCTG	4.92	
GCCTAGCACGAAAAAAGGAAGTAGTATAAGTGCTAGGTCTTGATTCGCTTGACGCTGCTG		6.96
GCCTAGCACGAAAAGAGGAAGAGTCTTAGGTGCTAGGTCTTGATTCGCTTGACGCTGCTG	5	
GCCTAGCACGAAAAGAGGAAATGGGGAGTGTGCTAGGTCTTGATTCGCTTGACGCTGCTG	5.14	
GCCTAGCACGAAAAGAGGAAGCCCATGTGGTGCTAGGTCTTGATTCGCTTGACGCTGCTG		5.2
GCCTAGCACGAAGTAGGGAAGTGAAAGAGGTGCTAGGTCTTGATTCGCTTGACGCTGCTG	3.36	
GCCTAGCACGAAAAGAGGAAGTTGGACATGTGCTAGGTCTTGATTCGCTTGACGCTGCTG		8.75
GCCTAGCACGAAAAGAGGAAGTTGCTTACGTGCTAGGTCTTGATTCGCTTGACGCTGCTG		9.03
GCCTAGCACGAAAAGAGGAAGTTGGGGAAGTGCTAGGTCTTGATTCGCTTGACGCTGCTG		8.94
GCCTAGCACGAAAAGGGGAAGTTGGGTTGGTGCTAGGTCTTGATTCGCTTGACGCTGCTG		8.21
GCCTAGCACGAAAAGAGGAAGTAGGATAAGTGCTAGGTCTTGATTCGCTTGACGCTGCTG		8.46
GCCTAGCACGAAAAGAGGAAGTCTTGCATGTGCTAGGTCTTGATTCGCTTGACGCTGCTG		8.22

Sequence	binding signal (PU.1 (IVT) [1]) [z-score]	binding signal (PU.1 (IVT) [2]) [z-score]
GCCTAGCACGAAAAGAGGAAGTGAGAAACGTGCTAGGTCTTGATTCGCTTGACGCTGCTG		8.29
GCCTAGCACAAAAAAAGGAAGTGAAAGTAGTGCTAGGTCTTGATTCGCTTGACGCTGCTG		6.78
GCCTAGCACGGTGGGAGGAAGTGATCGGTGTGCTAGGTCTTGATTCGCTTGACGCTGCTG	3.72	
GCCTAGCACGAAAAGGGGAAGTGAGGGATGTGCTAGGTCTTGATTCGCTTGACGCTGCTG		7.81
GCCTAGCACGAAAAAAGGAAGTTGCACAGGTGCTAGGTCTTGATTCGCTTGACGCTGCTG		6.42
GCCTAGCACTGGGAGGAGAAGTGAAACCTGTGCTAGGTCTTGATTCGCTTGACGCTGCTG		1.37
GCCTAGCACTGAAAGAGGAATTGCAACCAGTGCTAGGTCTTGATTCGCTTGACGCTGCTG		2.04
GCCTAGCACGAAAAGAGGAAGTTAAAGAAGTGCTAGGTCTTGATTCGCTTGACGCTGCTG		8.52
GCCTAGCACGAAAAGAGGAAGTGAAGTTAGTGCTAGGTCTTGATTCGCTTGACGCTGCTG		8.28
GCCTAGCACGAAAAGAGGAAGTCTGAAAAGTGCTAGGTCTTGATTCGCTTGACGCTGCTG		7.48
GCCTAGCACAGTTGGAGGAAGTGGCACTTGTGCTAGGTCTTGATTCGCTTGACGCTGCTG		2.78
GCCTAGCACGAAAACAGGAAGTGGGGATGGTGCTAGGTCTTGATTCGCTTGACGCTGCTG		7.43
GCCTAGCACCAAAAGAGGAAGTCAAGCTGGTGCTAGGTCTTGATTCGCTTGACGCTGCTG		7.88
GCCTAGCACCAAAAGAGGAAGTCAGAGAGGTGCTAGGTCTTGATTCGCTTGACGCTGCTG		7.94
GCCTAGCACCAAAAGAGGAACTGCTGCTGGTGCTAGGTCTTGATTCGCTTGACGCTGCTG		6.83
GCCTAGCACCAAAAGAGGAAGTGAAGCTGGTGCTAGGTCTTGATTCGCTTGACGCTGCTG		8.37
GCCTAGCACCAAAAGAGGAAGTTGGCAAAGTGCTAGGTCTTGATTCGCTTGACGCTGCTG		8.72
GCCTAGCACCAAAAGAGGAAGTGGCATATGTGCTAGGTCTTGATTCGCTTGACGCTGCTG		8.01
GCCTAGCACCAAAGAAGGAAGTGAAACTGGTGCTAGGTCTTGATTCGCTTGACGCTGCTG		4.74
GCCTAGCACCAAAAGAGGAAGTGGTGAAAGTGCTAGGTCTTGATTCGCTTGACGCTGCTG		8.4
GCCTAGCACCAAAAGAGGAAGTGGTATCAGTGCTAGGTCTTGATTCGCTTGACGCTGCTG		8.24
GCCTAGCACTGAGAGAGGAAGTAACTTAAGTGCTAGGTCTTGATTCGCTTGACGCTGCTG	5.44	

Sequence	binding signal (PU.1 (IVT) [1]) [z-score]	binding signal (PU.1 (IVT) [2]) [z-score]
GCCTAGCACCTGCCAGGGAAGTGAAATCAGTGCTAGGTCTTGATTCGCTTGACGCTGCTG		1.1
GCCTAGCACGAGAAGAGGAAGTGAGATCTGTGCTAGGTCTTGATTCGCTTGACGCTGCTG		6.45
GCCTAGCACAAAAAGAGGAAGAGGGGACAGTGCTAGGTCTTGATTCGCTTGACGCTGCTG		5.23
GCCTAGCACAAAGTGGGGAAGTGACAAAAGTGCTAGGTCTTGATTCGCTTGACGCTGCTG	3.36	
GCCTAGCACAAAAAGGGGAAGTGACATAAGTGCTAGGTCTTGATTCGCTTGACGCTGCTG		8.47
GCCTAGCACAAAAAAGGGAAGTGAAAATAGTGCTAGGTCTTGATTCGCTTGACGCTGCTG		7.69
GCCTAGCACAAAAAAGGGAAGTGATTTAAGTGCTAGGTCTTGATTCGCTTGACGCTGCTG		8.59
GCCTAGCACAAAAAAGGGAAGTGACATACGTGCTAGGTCTTGATTCGCTTGACGCTGCTG		7.76
GCCTAGCACAAAAAAGGGAAGTGCCATAAGTGCTAGGTCTTGATTCGCTTGACGCTGCTG		7.55
GCCTAGCACGAAAAGAGGAACCGTATGGTGTGCTAGGTCTTGATTCGCTTGACGCTGCTG		5.79
GCCTAGCACTAAAAGAGGAAGAGGAAGAAGTGCTAGGTCTTGATTCGCTTGACGCTGCTG	5.75	
GCCTAGCACTAAAAGAGGAAGTAGCCAAAGTGCTAGGTCTTGATTCGCTTGACGCTGCTG		8.23
GCCTAGCACTAAAAGAGGAAGTGCAACCAGTGCTAGGTCTTGATTCGCTTGACGCTGCTG		8.29
GCCTAGCACTAAAAGAGGAAGTGACCTCAGTGCTAGGTCTTGATTCGCTTGACGCTGCTG		7.82
GCCTAGCACTAAAAGAGGAAGTGCATTCAGTGCTAGGTCTTGATTCGCTTGACGCTGCTG		8.5
GCCTAGCACTAAAAGAGGAAGTAGGAATAGTGCTAGGTCTTGATTCGCTTGACGCTGCTG		8.36
GCCTAGCACAGCAGGAGGAAGTGGGTGGAGTGCTAGGTCTTGATTCGCTTGACGCTGCTG	3.97	
GCCTAGCACAAAAAAAGGAAATGAAATTAGTGCTAGGTCTTGATTCGCTTGACGCTGCTG		3.65
GCCTAGCACCAAAAGAGGAAGAGTCTGACGTGCTAGGTCTTGATTCGCTTGACGCTGCTG		4.26
GCCTAGCACACAAAAAGGAACTGTTCCCCGTGCTAGGTCTTGATTCGCTTGACGCTGCTG		2.27
